Laboratory results published in PubChem BioAssay (EPA / NIEHS).
Activity calls are given as the source filed them. The calls were made as follows: active = hit-call score of the fitted dose curve at least 0.9, where 1 is the maximum; inactive = score below 0.9.

read-out: Monokine induced gamma interferon (MIG), CXCL9 (gene 4283); test: BSK_hDFCGF_MIG: BioMAP Diversity Plus: hDFCGF Assay for Monokine induced gamma interferon (MIG) Biomarker Activity (AID 2283063); conditions: primary human foreskin fibroblasts; actives raise or lower the signal
Procedure, shortened: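 MIG/CXCL9 measured by ELISA 24 h after dosing primary human skin fibroblasts. Activity fitted in both directions against DMSO controls. Cytotoxicity was checked in parallel cultures by SRB staining read at 560 nm.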

Row | SMILES | outcome
1 | CCCCCCC(O)CCCCCCCCCCC(=O)OC (configuration not stated) | inactive
2 | CCC(C)=NO | inactive
3 | Cc1cc(-n2nc3ccc(Cl)cc3n2)c(O)c(C(C)(C)C)c1 | inactive
4 | Oc1cccc2ccccc12 | inactive
5 | CN(C)c1ccc(C(c2ccccc2)c2ccc(N(C)C)cc2)cc1 | inactive
6 | CC[N+](CC)(CC(=O)Nc1c(C)cccc1C)Cc1ccccc1 (tested in a mixture with another compound) | inactive

read-out: Vascular cell adhesion molecule 1 (VCAM1), VCAM1 (gene 7412); test: BSK_hDFCGF_VCAM1: BioMAP Diversity Plus: hDFCGF Assay for Vascular cell adhesion molecule 1 (VCAM1) Biomarker Activity (AID 2283065); conditions: primary human foreskin fibroblasts; actives raise or lower the signal
Procedure, shortened: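 Human foreskin fibroblast primary cells dosed with chemical, VCAM-1 measured by ELISA at 24 h. Bidirectional curve fitting relative to DMSO as negative control/baseline.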

Row | SMILES | outcome
7 | CCCCCCC(O)CCCCCCCCCCC(=O)OC (configuration not stated) | inactive
8 | CCC(C)=NO | inactive
9 | Cc1cc(-n2nc3ccc(Cl)cc3n2)c(O)c(C(C)(C)C)c1 | inactive
10 | Oc1cccc2ccccc12 | inactive
11 | CN(C)c1ccc(C(c2ccccc2)c2ccc(N(C)C)cc2)cc1 | inactive
12 | CC[N+](CC)(CC(=O)Nc1c(C)cccc1C)Cc1ccccc1 (tested in a mixture with another compound) | inactive
